# In PubChem BioAssay AID2061166 (Soto Lab, Mitchell Center for Alzheimers Disease and …, 2025):
# A number with no mark means an inactive call. Calls of active or inactive are those of the source.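 The calls were made as follows: active = mean tau seeding fluorescence area under 1% of vehicle, meaning inhibition above a set limit; inactive = the rest.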
# Molecular target: Microtubule-associated protein tau (Homo sapiens) (UniProt P10636)
# Assay: blockers of AD brain-seeded tau fibril growth – biochemical, seed amplification, ThT fluorescence, primary screen (AID 2061166)
# Conditions: Recombinant tau seeded by AD brain, ThT fluorescence AUC; at 100 µM; hits give high values
# Sequence of Microtubule-associated protein tau (Homo sapiens) (P10636 whole entry, looked up): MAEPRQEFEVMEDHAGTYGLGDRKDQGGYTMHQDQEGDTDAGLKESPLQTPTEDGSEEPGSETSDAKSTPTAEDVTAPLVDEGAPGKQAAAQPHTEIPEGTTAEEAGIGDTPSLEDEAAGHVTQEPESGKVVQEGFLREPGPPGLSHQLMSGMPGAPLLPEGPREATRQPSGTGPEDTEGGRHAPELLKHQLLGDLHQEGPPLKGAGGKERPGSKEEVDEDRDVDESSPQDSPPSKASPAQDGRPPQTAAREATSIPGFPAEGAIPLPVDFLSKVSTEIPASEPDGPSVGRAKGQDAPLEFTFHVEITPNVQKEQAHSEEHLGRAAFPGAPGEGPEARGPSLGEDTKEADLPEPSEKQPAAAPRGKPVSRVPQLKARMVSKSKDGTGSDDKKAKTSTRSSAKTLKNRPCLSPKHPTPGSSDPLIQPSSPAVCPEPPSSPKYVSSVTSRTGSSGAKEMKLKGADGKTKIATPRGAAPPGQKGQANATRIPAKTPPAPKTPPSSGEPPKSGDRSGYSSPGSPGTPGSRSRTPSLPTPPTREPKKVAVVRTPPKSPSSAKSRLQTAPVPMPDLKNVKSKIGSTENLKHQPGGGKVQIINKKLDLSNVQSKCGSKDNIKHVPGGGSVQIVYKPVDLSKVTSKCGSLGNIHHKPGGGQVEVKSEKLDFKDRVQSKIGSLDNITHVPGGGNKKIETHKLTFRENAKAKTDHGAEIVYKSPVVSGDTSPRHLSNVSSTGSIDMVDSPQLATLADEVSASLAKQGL
row,SMILES,inhibition
1,Nc1cccc2c1C(=O)N(C1CCC(=O)NC1=O)C2=O (stereo not drawn),16.4%
2,Nc1ccc(S(=O)(=O)c2ccc(N)cc2)cc1,26.5%
3,Clc1cccc(Cl)c1NC1=NCCN1,-11.7%
4,CC(=O)c1c(O)c(C)c(O)c2c1OC1=CC(=O)C(C(C)=O)C(=O)C12C (stereo not drawn),21.4%
5,CC1CCC2(OC1)OC1CC3C4CC=C5CC(O)CC(O)C5(C)C4CCC3(C)C1C2C (stereo not drawn),13.9%
6,O=C(O)c1ccccc1O,11.4%
7,COC1CC2CCC(C)C(O)(O2)C(=O)C(=O)N2CCCCC2C(=O)OC(C(C)CC2CCC(O)C(OC)C2)CC(=O)C(C)/C=C(\C)C(O)C(OC)C(=O)C(C)CC(C)/C=C/C=C/C=C/1C (stereo not drawn),14%
8,C#CCNC1CCc2ccccc21 (stereo not drawn),-62.3%
9,CCC(=O)NCCC1CCc2ccc3c(c21)CCO3 (stereo not drawn),-20.8%
10,CCc1cc2c(cc1N1CCC(N3CCOCC3)CC1)C(C)(C)c1[nH]c3cc(C#N)ccc3c1C2=O,-7.3%
11,COc1ccc(Cc2cnc(N)nc2N)cc1OC,37.1%
12,CCCCCCCCCC(=O)O,0.189%
13,OC(CCN1CCCCC1)(c1ccccc1)C1CCCCC1 (stereo not drawn),21.7%
14,CNC(=O)c1cc(Oc2ccc(NC(=O)Nc3ccc(Cl)c(C(F)(F)F)c3)cc2)ccn1,-11%
15,CCCOC(C(=O)OC1CCN(C)CC1)(c1ccccc1)c1ccccc1,26.4%
16,CC(=O)Oc1ccccc1C(=O)O,2.58%
17,C#Cc1cccc(Nc2ncnc3cc(OCCOC)c(OCCOC)cc23)c1,-11.4%

row,SMILES,inhibition
1,CCC1=CC2CN(C1)Cc1c([nH]c3ccccc13)C(C(=O)OC)(c1cc3c(cc1OC)N(C)C1C(O)(C(=O)OC)C(OC(C)=O)C4(CC)C=CCN5CCC31C54)C2 (stereo not drawn),27%
2,CN1CC(C(=O)NC2(C)OC3(O)C4CCCN4C(=O)C(Cc4ccccc4)N3C2=O)CC2c3cccc4[nH]cc(c34)CC21 (stereo not drawn),34.2%
3,C#Cc1cccc(Nc2ncnc3cc4c(cc23)OCCOCCOCCO4)c1,-14.6%
4,Cc1cc(=O)n(-c2ccccc2)n1C,8.96%
5,CC1CCC2(C(=O)O)CCC3(C)C(=CCC4C5(C)CC(O)C(O)C(C)(CO)C5C(O)CC43C)C2C1C (stereo not drawn),31%
6,O=C(CCCCCCC(=O)Nc1ccccc1)NO,-65.2%
7,CN(C)c1ccc2nc3ccc(=[N+](C)C)cc-3sc2c1,100% (active)
8,Cc1ccc2c(c1)c1c(n2CCc2ccc(C)nc2)CCN(C)C1,-29.9%
9,COC(=O)/C=C/C(=O)OC,3.37%
10,C=CCc1ccc(O)c(-c2ccc(O)c(CC=C)c2)c1,93.5%
11,COc1ccc(Cl)cc1C(=O)NCCc1ccc(S(=O)(=O)NC(=O)NC2CCCCC2)cc1,-30.9%
12,O=C(C=Cc1ccc(O)c(O)c1)OC(Cc1ccc(O)c(O)c1)C(=O)O (stereo not drawn),95%
13,CCc1c2c(nc3ccc(OC(=O)N4CCC(N5CCCCC5)CC4)cc13)-c1cc3c(c(=O)n1C2)COC(=O)C3(O)CC (stereo not drawn),46.1%
14,O=S(=O)(O)c1cc(S(=O)(=O)O)c2c(N=Nc3ccccc3)c(O)ccc2c1,39%
15,CCOC(=O)C1=C(C)NC(C)=C(C(=O)OC)C1c1cccc(Cl)c1Cl (stereo not drawn),51.7%
16,CC12CC3(O)OC(O1)C1(COC(=O)c4ccccc4)C3CC21OC1OC(CO)C(O)C(O)C1O (stereo not drawn),-50%
